IL-1B inflam inh = inhibitors of inflammasome signaling (IL-1 beta secretion); THP-1 LPS/ATP IL-1B secretion, AlphaLISA, 16 h; active compounds read low; activity change, % at 57.5 µM; 360,000 tested, 4.7% active; in the data active = activity change below about -50%; inconclusive = mostly about -30% to -49%
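Secreted IL-1B measured by AlphaLISA bead assay after 16 h compound exposure of THP-1 cells; compounds (final up to 57.5 uM) added 1 h before LPS (250 ng/mL) and ATP (1.25 mM) stimulation; lower signal means less secretion.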
TDP1 cell noCPT = qHTS for Inhibitors of human tyrosyl-DNA phosphodiesterase 1 (TDP1): qHTS in cells in absence of CPT; DT40 Tdp1-/- hTDP1 cells, no CPT, ATP luminescence, 48 h; Potency, µM (doses to about 46.2 µM), hits mostly inhibitors; 420,000 tested, 15% active; AID 686978, 2013; note: nearly all actives have a fitted effect of over 55% in size
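Seeded 400 DT40-hTDP1 cells/well (vehicle DMSO, no 20 nM CPT); pinned compounds; ≥48 hr at 37 °C; CellTiter-Glo luminescence as viability measure.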
HT1080 IDH1KD tx = HT-1080 IDH1 knockdown cell toxicity (counter line); HT-1080 IDH1 knockdown viability, ATP luminescence, 48 h; Potency, µM (top dose mostly 46.1 µM), usual class: cytotoxic; 360,000 tested, 2% active; AID 686971
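After a 2 h attachment period, IDH1KD HT-1080 cells took pin-transferred compound for 48 h at 37 °C; ATP-based luminescence after 10 min room-temperature reagent incubation reported viability.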
DT40 TDP1 CPT = growth inhibition of DT40 Tdp1-/-;hTDP1 cells with camptothecin (screen for TDP1 inhibitors); 420,000 tested, 12% active; Potency, µM (series often up to 46.2 µM), most hits filed as inhibitors; AID 686979; chicken DT40 Tdp1-/-;hTDP1 cells + 20 nM CPT, ATP luminescence, 48 h; note: nearly all actives have a fitted effect of over 55% in size
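Chicken DT40 Tdp1-/- cells stably complemented with human TDP1 were seeded at 400 cells/well in medium containing 20 nM camptothecin, exposed to pin-transferred compounds, and grown at 37 °C for at least 48 hr. Viability was read as ATP luminescence.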
HT1080-NT tox = kills 2HG-producing HT-1080-NT fibrosarcoma cells | HT-1080-NT fibrosarcoma viability, CellTiter-Glo ATP luminescence, 48 h | Potency, µM (doses to about 46.1 µM), usual class: cytotoxic | 360,000 tested, 1.6% active | AID 686970;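 note: NT is the 2HG producing partner of a matched IDH1 knockdown line; nearly all actives have a fitted effect of over 55% in size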
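Viability of the 2HG-overproducing fibrosarcoma line after 48 hours of compound exposure at 37 degrees C was determined by luminescence with CellTiter-Glo, and concentration-effect curves were then fitted and categorized.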
A number is an active result; i = inactive; ? = inconclusive; nt = no result given; ! = a repeat was not active; [ ] = another dose, or the depositor's remark. Most compounds without a hit are left out; they make up all but 19% or so of the library. Unless noted, calls come from the whole dose curve; as a rule, active = well fitted curve in the direction sought with a large enough effect; inconclusive = small, poorly fitted or top-dose-only effect, or another doubt; inactive = no such curve, though single readings can be large; an effect the other way counts as inactive or inconclusive.

SMILES	IL-1B inflam inh	TDP1 cell noCPT	HT1080 IDH1KD tx	DT40 TDP1 CPT	HT1080-NT tox
O=C(Nc1ccc(Br)cc1F)c1cc(S(=O)(=O)NC2CCCCC2)ccc1F	nt	20.6µM	nt	23.1µM	nt
CN[C@H]1CC[C@@H](c2ccc(Cl)c(Cl)c2)c2ccccc21	i	15µM	nt	15µM!	7.3µM
O=C(NCc1ccc(Cl)cc1)C1CCN(S(=O)(=O)N2CCOCC2)CC1	i	i	i	i	i
Cc1cccc(CN2CCN([C@H]3CS(=O)(=O)N[C@@H]3COCc3ccccc3)CC2)c1	i	16µM	i	18µM	i
CC(=O)Nc1ccc(NC(=O)c2ccc(-c3c(C)noc3C)c3ccoc23)cc1	i	?	i	21µM	i
CN1C(=O)c2ccc(NC(=O)CCS(=O)(=O)c3ccccc3)cc2C1=O	i	i	i	i	i
O=S(=O)(c1ccccc1)c1cc(O)ccc1O	i	7.3µM	i	3.3µM	i
CN(C)S(=O)(=O)c1ccc(C(=O)NCc2nnc(SCC(=O)N3CCCC3)o2)cc1	i	i	i	i	i
COc1ccc(C2CC(c3cccs3)=NN2C(=O)CSC2=NN3CCCC(=O)N=C3S2)cc1 (stereo unspecified)	i	?	i	?	i
O=C(COc1coc(CN2CCN(c3ccc(F)cc3)CC2)cc1=O)NC1CCCCC1	i	7.31µM	i	?	i
Cc1cccc(NC(=O)C2CCC(CNS(=O)(=O)c3ccc4c(c3)CCCC(=O)N4)CC2)c1C (stereo unspecified)	nt	i	nt	?	nt
CC[n+]1c(/C=C/c2ccc(OC(C)=O)c(OC)c2)ccc2ccccc21	-85.2	18.4µM	i	16.4µM	i
Cc1ccc(NC(=O)CCC(=O)N/N=C/c2ccc([N+](=O)[O-])o2)cc1C	i	?	i	?	?
CCCCn1nnnc1C(c1cc2ccccc2o1)N1CCCN(C(=O)OC(C)(C)C)CC1 (stereo unspecified)	i	?	i	?	?
O=C(NC(=S)Nc1ccc2c(c1)OCCO2)c1ccccc1	i	14µM	?	?	?
COc1ccc(CCNC(=O)c2ccc3c(c2)CCN3S(=O)(=O)c2ccccc2)cc1	nt	20.6µM	nt	3.66µM	nt
CN(C)c1ccc(N2C(=O)CC(Sc3ccccc3C(=O)O)C2=O)cc1 (stereo unspecified)	i	?	i	13µM	i
O=C(c1cc(-c2ccncc2)nc2ccc(Br)cc12)N1CCN(c2ccccn2)CC1	i	11.6µM	i[9.24 µM]	?	i
C=Cc1ccc(Cn2nc(-c3ccc(C)c(S(=O)(=O)N(CC)CC)c3)ccc2=O)cc1	nt	?	nt	16µM	nt
C/C(=N/NC(=O)c1cccs1)c1ccc(NC(=O)COc2ccc(Cl)cc2)cc1	i	i	i	?	i
COC(=O)/C(C#N)=C\c1c(OC)[nH]c2ccccc12	i	9.2µM	i	?	i
Cc1cc(Br)c(S(=O)(=O)NCc2ccncc2)cc1C	i	7.3µM	?	5.8µM	?
Cc1ccc(C2=NC3(CCCCC3)N=C2SCC(=O)Nc2ccc3c(c2)OCCO3)cc1	-93	?	i	21µM	?
CCCCN(CC)CCNC(=O)c1ccc2c(Cl)c3c(nc2c1)CCC3	?	16.4µM	23.1µM	?	20.6µM
CSc1cccc(NC(=O)C2CCN(C(=O)c3ccccc3C)CC2)c1	?	20.6µM	i	18.4µM	i
SMILES	IL-1B inflam inh	TDP1 cell noCPT	HT1080 IDH1KD tx	DT40 TDP1 CPT	HT1080-NT tox
COc1cc(C(=O)N(C)CCOc2ccc(C)cc2)ccc1OC1CCN(C(C)=O)CC1	i	i	i	i	i
CCSc1nnc(NC(=O)CCN2C(=O)C3CCCCC3C2=O)s1 (stereo unspecified)	i	i	i	i	i[9.24 µM]
COc1ccc(Cl)cc1Cn1c(C)c(C(=O)NCc2ccc3c(c2)OCCO3)sc1=O	i	18.4µM	i	?	i
C#CCNC(=O)C[C@@H]1C[C@@]2(C(=O)OCC)CCC=C2N(CCC2=CCCCC2)C1=O	i	?	i	?	i
COCCCn1c(SCc2nnc(-c3ccc(OC)c(OC)c3)o2)nnc1-c1ccncc1	i	i	i	i	i
Cc1ccc(S(=O)(=O)N2C[C@@H]3[C@H]4CC[C@H](C4)[C@@H]3[C@@H](C)[C@H]2C#N)cc1	i	?	i	21µM	i
COc1ccccc1CNC(=O)c1cc(-c2cc(F)ccc2OC(C)C)n[nH]1	i	21µM	i	16µM	i
CCCCC1(C)Nc2ccccc2-c2nc3ccccc3n21 (stereo unspecified)	i	?	i	16.4µM	i
O=[N+]([O-])c1ccc(C=NN2CCNC2=S)o1	i	21µM	i	18µM	i
COc1cccc(N2C(=O)CC(NNc3nc4ccccc4s3)C2=O)c1 (stereo unspecified)	i	i	i	i	i
COc1ccc(Cl)cc1-n1c(C)ccc1C	i	?	i	i	i
Cc1cccc(-c2cc(C(=O)N/N=C/c3cccnc3)c3ccccc3n2)c1	i	?	i	?	i
CC(C)C(=O)Nc1ccc(C(=O)NNC(=S)NC(=O)c2cccs2)cc1	i	?	i	?	i
CCCCC(=O)N/N=C/c1ccc(-c2ccc([N+](=O)[O-])cc2)o1	i	16µM	i	?	i
Cc1ccc(C(=O)O/N=C(\N)c2ccccn2)c(Cl)c1	i	?	?	?	16.4µM
CNC(=O)c1ccc(NC(=O)c2cc(S(=O)(=O)N(C)C)ccc2N2CCCC2)cc1	i	i	i	i	i[9.24 µM]
Cc1cc(C)cc(-n2c(C)cc(/C=N/NC(=O)CSc3ncccn3)c2C)c1	i	?	?	26µM	?
C#CC1(NC(=S)Nc2cccc(OC)c2)CCCCC1	i	i	i	i	i
Cc1ccc(C)c(N2CCN(S(=O)(=O)c3c(C)[nH]c(C)c3C(=O)N3CCCCC3)CC2)c1	i	?	i	?	i
Cc1cccc(C)c1NC(=S)Nc1c(C)n(C)n(-c2ccccc2)c1=O	i	i	i	i	i
COc1cccc(C(=O)/C=C/c2ccc(N3CCCCC3)c([N+](=O)[O-])c2)c1	-96	?	?	18µM	?
CN(c1ccc(C(=O)N/N=C/c2cccc([N+](=O)[O-])c2)cc1)S(=O)(=O)c1ccccc1	i	?	?	8.2µM	i
Fc1ccc(-c2cc(-c3nc(-c4ccccc4)no3)[nH]n2)cc1	nt	i	nt	i	nt
COc1ccc(NC(=O)CN(C)C(=O)CCCSc2nc3ccccc3[nH]2)cc1	i	i	i	i	i
